# An excerpt weighted towards active compounds, which were near 11% of everything screened.
# JMJD2A Tudor – qHTS Assay for Inhibitors of JMJD2A-Tudor Domain | Lysine-specific demethylase 4A (Homo sapiens), O75164 | AlphaScreen JMJD2A-Tudor / H3K4me3 peptide binding | Potency, µM (series often up to 114 µM), inactives show top-dose activity change, negative = inhibition, usual class: inhibitors | actives 4.4% (n = 390,000); also: % is scaled to controls: 0 for no effect and ±100 for the full control effect; nearly all actives have a fitted effect of over 50% in size
# BAZ2B block – qHTS Assay for Inhibitors of BAZ2B | AlphaScreen BAZ2B-H3K14Ac peptide displacement | actives 4.4% (n = 360,000) | Potency, µM (top dose mostly 114 µM), for the others: at the top dose activity change, negative = inhibition, most hits filed as inhibitors | AID 504333, 2011; also: % is scaled to controls: 0 for no effect and ±100 for the full control effect; nearly all actives have a fitted effect of over 60% in size
#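 Compounds, titrated to a top concentration of 110 uM, were incubated 30 min at room temperature with preformed BAZ2B/acetyl-K14 H3 peptide complex (50 nM each). Proximity signal was measured by AlphaScreen after 20 min with beads.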
# G9a block – qHTS Assay for Inhibitors of Histone Lysine Methyltransferase G9a; G9a H3K9 monomethylation, AlphaScreen, 2 h; Potency, µM (titrated, usually from 102 µM), for the others: at the top dose activity, negative = inhibition, actives largely listed as inhibitors; actives 8.8% (n = 350,000); AID 504332, 2011; also: % is scaled to controls: 0 for no effect and ±100 for the full control effect; nearly all actives have a fitted effect of over 75% in size
# Target sequence (Q96KQ7 913-1193 limits assumed): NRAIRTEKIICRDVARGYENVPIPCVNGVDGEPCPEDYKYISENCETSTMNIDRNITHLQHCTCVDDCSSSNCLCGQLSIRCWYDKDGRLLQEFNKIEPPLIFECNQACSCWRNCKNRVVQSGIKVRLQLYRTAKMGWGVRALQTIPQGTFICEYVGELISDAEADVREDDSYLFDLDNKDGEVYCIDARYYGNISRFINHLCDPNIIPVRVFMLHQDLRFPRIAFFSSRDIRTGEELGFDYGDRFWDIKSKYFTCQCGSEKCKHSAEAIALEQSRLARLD
#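 Compounds were preincubated with 20 nM G9a for 15 min, after which biotinylated H3K9 peptide (500 nM) and SAM (20 uM) started a 2 h room-temperature reaction. Monomethylated product was quantified by antibody-based AlphaScreen chemiluminescence.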
# L3MBTL1 block – qHTS Assay for the Inhibitors of L3MBTL1. Potency, µM (titrated, usually from 57.1 µM), without a hit: at the top dose activity, negative = inhibition, usual class: inhibitors. actives 0.66% (n = 230,000). AlphaScreen L3MBTL1–H3K9me1 peptide binding; also: % is scaled to controls: 0 for no effect and ±100 for the full control effect; nearly all actives have a fitted effect of over 60% in size
#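 AlphaScreen proximity signal between nickel-chelate acceptor and streptavidin donor beads (final 10 ug/mL) reports binding of 50 nM L3MBTL1 to 75 nM biotin-H3 K9me1 peptide; complex incubated with compounds 30 min at room temperature; cefsulodin titration as control.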
# HP1b binding inh – HTS for Inhibitors of HP1-beta Chromodomain Interactions with Methylated Histone Tails; Potency, µM (highest dose often 114 µM), for the others: top-dose activity change, negative = inhibition, hits mostly inhibitors; AID 540317, 2011; AlphaScreen HP1-beta / biotin-H3K9me3 peptide binding; actives 0.56% (n = 390,000); Chromobox protein homolog 1 (Homo sapiens), P83916; also: nearly all actives have a fitted effect of over 70% in size
# Target sequence (P83916 whole entry, looked up): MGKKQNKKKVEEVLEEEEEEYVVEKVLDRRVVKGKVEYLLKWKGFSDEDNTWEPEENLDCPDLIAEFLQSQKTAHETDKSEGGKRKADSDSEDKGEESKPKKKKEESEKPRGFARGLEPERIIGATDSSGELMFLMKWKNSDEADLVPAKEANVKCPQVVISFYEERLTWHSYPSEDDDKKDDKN
#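 Compound inhibition of the preformed complex between 50 nM HP1-beta and 50 nM biotinylated H3K9me3 peptide was read by AlphaScreen. Buffer was PBS pH 7.4 with 0.01% Tween-20. Incubations ran 30 min at room temperature, with 10 ug/mL donor/acceptor beads.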
# * marks the source's active call; other numbers are inactive results; ? = inconclusive; . = no result given; [ ] = remark or other dose. Calls follow the shape of the dose curve; as a rule, active = well fitted inhibition curve with a large enough effect; inconclusive = small, poorly fitted or top-dose-only effect; inactive = no such curve, though single readings can be large or run the other way. Potency is read from the fitted curve at half-maximal effect.
SMILES,JMJD2A Tudor,BAZ2B block,G9a block,L3MBTL1 block,HP1b binding inh
CC(=O)c1cccc(NC(=O)c2nccnc2C(=O)O)c1,20µM*,-10%,?,1%,15%
CCCC(=O)N(c1ccc2oc3c(c2c1)CCCC3)S(=O)(=O)c1cc(C)ccc1C,16%,-20%,-5%[59 µM],.,37%
Cc1ccc(C)c(OCCCCN2CCCCC2)c1,32µM*,-20%,25µM*,.,-10%
N#CCCN1CCN(S(=O)(=O)c2ccc(S(=O)(=O)N3CCCCCC3)cc2)CC1,0%,8%,-13%[59 µM],8%,39%
Cc1cccc(Oc2ccccc2NC(=O)CSCC(=O)Nc2cc(C)on2)c1,-8%,-32%,10µM*,2%,9%
Cc1nc2cc(NCc3ccc(Cl)cc3)ccc2n1C,?,-39%,.,-7%,0%
O=C(NCc1cccc(Br)c1)c1ccc(-n2cnc3cccnc32)cc1,-16%,-7%,-24%[59 µM],.,37%
CCN1CC2=C(OC(N)=C(C#N)C2c2ccccc2)/C(=C\c2ccccc2)C1 (centres undefined),-33%,?,-13%[59 µM],-6%,-23%
CCCCc1nnc(NC(=O)CSCc2cc(=O)n3cc(C)sc3n2)s1,-11%,-22%,7%,.,52%
S=C(NCc1ccccc1)Nc1cccc(Cl)c1,13%,1%,30%[59 µM],5%,54%
COCCNC(=S)Nc1ccc(N2CCCCC2)cc1,?,50µM*,8.9µM*,.,?
O=S1(=O)CC(O)C(N=Nc2c(O)n(Cc3ccccc3)c3ccccc23)C1 (centres undefined),-29%[11.4 µM],?,40µM*,-19%,?
O=C(CSc1nnc(-c2cccs2)n1CC1CCCO1)c1cc2ccccc2o1 (centres undefined),-30%,-30%,45µM*,-6%,19%
COc1cc(CNc2ccc3c(c2)OCCO3)ccc1OCC(N)=O,?,-16%,1%,4%,7%
Cc1cc(C)n2nc(SC(C)C(=O)NCc3ccco3)nc2n1 (centres undefined),-3%,?,56µM*,-2%,27%
Cc1nn(C(=O)c2ccc(Cl)cc2)c(C)c1S(=O)(=O)N1CCCCCC1,37%,9%,21%[59 µM],.,26%[57 µM]
CS(=O)(=O)Nc1nc2n(n1)C(c1ccccc1)C=C(c1ccc(Br)cc1)N2 (centres undefined),-16%,-1%,?,5%,86%
Cc1cccc(N2CCN(C(=O)Cn3ncc4c3-c3cc(C)ccc3OC4)CC2C)c1 (centres undefined),?,32µM*,?,.,-9%
Cc1nc(N2CCCC2)c2c(C(=O)N3CCN(c4cccc(C)c4C)CC3)c(C)oc2n1,-28%,-1%[57.1 µM],-31%[59 µM],.,0%
CCOC(=O)c1cccc(NS(=O)(=O)c2ccc3[nH]c4c(c3c2)CCCC4)c1,28µM*,40µM*,14µM*,.,?
S=C(NCc1ccco1)Nc1ccc(Cl)cn1,-33%,?,8.9µM*,.,10%
c1ccc(Nc2nc(-c3cccs3)cs2)nc1,-28%[11.4 µM],?,?,0%,4%
CC(=O)NC(c1ccc2ccccc2c1)c1ccc2cccnc2c1O (centres undefined),25µM*,28µM*,-38%,?,31%
Cc1cccnc1NC(=S)NCc1ccco1,-26%,?,2.5µM*,-2%,12%
Cc1ccc(-c2nnn3c2nc(NCC(C)c2ccccc2)c2ccccc23)cc1 (centres undefined),6%,4%,4%[59 µM],.,51%
Cc1nnc(NC(=O)CC(C)c2ccccc2)s1 (centres undefined),8%,8%,.,5%,32%
O=c1[nH]cnc2c1N1CCC2CC1,28µM*,?,45µM*,-24%,10%
